Rango release inh: prevents RanGTP from dissociating the Rango-importin beta complex. 340,000 tested, 0.071% active. AID 540253. Biochemical FRET Rango-importin beta, RanGTP-induced dissociation. Potency, µM (titrated, usually from 46.1 µM). O95149+P62826; calls by dose curve; note: nearly all actives have a fitted effect of over 45% in size
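Compounds sat 5 min at room temperature with 0.1 uM Rango biosensor plus 0.25 uM importin beta, then FRET pre-read. RanGTP-RCC1 (0.6 uM Ran, 2mM GTP, 0.2 uM RCC1) added for 45 min, and the CFP/YFP post-read measured blocked complex dissociation.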
Rango-impB inh: Rango-importin beta binding inhibition; 340,000 tested, 0.031% active; Potency, µM (top dose mostly 92.2 µM); Rango CFP/YFP FRET sensor + importin beta, 45 min; calls by dose curve; note: nearly all actives have a fitted effect of over 15% in size
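FRET biosensor Rango (snurportin 1 IBB between N-terminal EYFP and C-terminal Cerulean), 50 nM in PBS/1 mM DTT/0.02% Tween-20/0.1% BSA, preincubated 5 min RT with compound; 0.125 microM importin beta added, 45 min RT, CFP/YFP FRET ratio read.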
Nrf2 block: inhibitors of Nrf2 signaling; Potency, µM (top dose mostly 46 µM), usual class: inhibitors; 360,000 tested, 2.1% active; A549 ARE-Fluc reporter, luciferase luminescence, 18-24 h; note: nearly all actives have a fitted effect of over 60% in size
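Cells were seeded and rested 2 h, then exposed to compounds for 18-24 h. CellTiter-Fluor was read first as a viability measure. BugLite was added 15 min before the final luminescent read of ARE-luciferase activity in A549 cells.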
A549 viability: kills or reduces viability of A549 cells in Nrf2 counter-screen. A549 ARE-Fluc cells, CellTiter-Fluor viability, 18-24 h. Potency, µM (titrated, usually from 46 µM), actives largely listed as inhibitors. 390,000 tested, 0.16% active. AID 504648
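A549 ARE-Fluc cells in 5% FBS OPTI-MEM, 5000 cells/well, rested 2 h then exposed to compounds in concentration-response for 18-24 h at 37 °C. Viability by CellTiter-Fluor fluorescence (Ex 405/Em 525) after 30 min; luciferase luminescence (BugLite, 15 min, RT) read afterwards.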
Nrf2 activator: activates Nrf2 signaling; AREc32 ARE-luciferase reporter (MCF7-derived line), luminescence, 24 h; 410,000 tested, 0.31% active; Potency, µM (doses to about 46.1 µM), hits mostly activators; note: nearly all actives have a fitted effect of over 65% in size
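For detection, Steady-Glo was added and plates sat 30 min at RT; before that, AREc32_Fluc cells grown overnight in OPTI-MEM/5% FBS had been treated with 23 nL compound for 24 hr at 37 deg C.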
Of the large screens only hits and unclear results are named; the others gave an inactive call; [ ] = dose if it differs, or a comment. Compounds with a hit are over-represented: about 2.3% of the library has one in this group of screens. Unless noted, calls come from the whole dose curve; as a rule, active = well fitted curve in the direction sought with a large enough effect; inconclusive = small, poorly fitted or top-dose-only effect, or another doubt; inactive = no such curve, though single readings can be large; an effect the other way counts as inactive or inconclusive.

CC1CCc2cc(F)cc3c(O)c(C(=O)NCC4CCCO4)c(=O)n1c23 (centres undefined)	Nrf2 block 16µM
Cc1ccc(-n2c(SCC(=O)N3CCC(C)CC3)nc3c([nH]c4ccccc43)c2=O)cc1	none (no result: Rango release inh, Rango-impB inh, Nrf2 block)
CCOc1ccc(C(=O)/C=C/c2ccc(OC)c(OC)c2)cc1	Rango-impB inh inconclusive, Nrf2 block inconclusive, Nrf2 activator inconclusive
O=c1oc2ccccc2nc1/C=C(O)/C=C/c1ccc(F)cc1	Rango release inh inconclusive, Rango-impB inh inconclusive, Nrf2 activator 17.8µM
Cc1cc(C)cc(S(=O)(=O)c2cnc3ccccc3n2)c1	Nrf2 activator 22.4µM
CCOCCCNC(=O)c1ccc(-n2c(-c3ccccc3)cc3c2CCC(C)C3)cc1 (centres undefined)	Nrf2 block inconclusive, Nrf2 activator inconclusive (no result: Rango release inh, Rango-impB inh)
COc1ccc(C(=O)N2CCN(c3ccccc3)CC2)cc1S(=O)(=O)N1CCCC1	none
CCN1CCN(C(=O)c2c(-c3c(Cl)cccc3Cl)noc2C)CC1	none
COC(=O)c1ccc(Cl)cc1N(Cc1c(F)cccc1Cl)S(C)(=O)=O	Nrf2 block 18µM, A549 viability inconclusive
Cc1ccc(/C(O)=C/c2nc3ccccc3oc2=O)cc1	Nrf2 activator 12.6µM
COCCCNC(=O)c1ccc(-n2c(-c3ccccc3)cc3c2CCCC3)cc1	Nrf2 activator 13µM (no result: Rango release inh, Rango-impB inh)
CCCn1c2ccccc2c2cnn(CC(=O)N(Cc3ccccc3)C(C)C)c(=O)c21	none (no result: Rango release inh, Rango-impB inh)
Cc1ccc(-c2nc(NC(=O)c3nn(C)cc3[N+](=O)[O-])sc2C)cc1	Nrf2 block 18µM, A549 viability inconclusive
CC(=O)N1c2ccc(S(=O)(=O)NCCC(=O)Nc3ccc(Br)c(C)c3)cc2CC1C (centres undefined)	Nrf2 block inconclusive (no result: Rango release inh, Rango-impB inh)
CC(=O)N1CCc2cc(S(=O)(=O)NCCC(=O)N3CCc4ccccc4C3)ccc21	Nrf2 block 13µM
CC(=O)c1ccc(N2CCN(C(=O)Nc3ccc(Cl)cc3)CC2)cc1	Nrf2 block 16µM
Cc1cc(C)n(C(N)=NC(=O)c2ccccc2)n1	none (no result: Rango release inh, Rango-impB inh, Nrf2 block, A549 viability)
Cc1ccc(NC(=O)COc2ccc(Cl)cc2Cl)cc1S(=O)(=O)N1CCOCC1	Rango-impB inh inconclusive, Nrf2 block 21µM, A549 viability inconclusive
CC(=O)N1CCc2cc(S(=O)(=O)CCC(=O)N3CCc4ccccc4C3)ccc21	Nrf2 block inconclusive
COc1ccc(C(=O)N2CCN(C(=O)c3ccc(-c4ccccc4)cc3)CC2)cc1OC	Nrf2 block 13µM
C[n+]1c(-c2ccccc2)cc2c(=Cc3ccc([N+](=O)[O-])cc3)c3ccccc3n21	Rango release inh inconclusive, Rango-impB inh inconclusive, Nrf2 block inconclusive, A549 viability inconclusive
CN(C)c1ccc(C=c2c3cc(O)ccc3n3c2cc(-c2ccccc2)[n+]3C)cc1	Nrf2 block 18.4µM, A549 viability inconclusive
CC(C)Nc1nc(NC(C)C)nc(SCC(N)=O)n1	none
CCC(=O)NC(c1ccc(C)cc1)c1cc(Cl)c2cccnc2c1O (centres undefined)	Nrf2 block inconclusive
CC1CC(C)(C)CC2(C1)NC(=O)N(CC(=O)N1CCN(Cc3ccc(C#N)cc3)CC1)C2=O (centres undefined)	Nrf2 block 1.8µM
CCN1/C(=C/C=C/C=C/C=C/c2sc3ccccc3[n+]2CC)Sc2ccccc21	Rango-impB inh inconclusive, Nrf2 block 21µM, A549 viability inconclusive
CN1C(=O)/C(=C/c2cccc(Cl)c2)Sc2ccc(C(=O)N3CCOCC3)cc21	Nrf2 block 14.6µM
CCn1ccc2cc(S(=O)(=O)N3CCCN(C(=O)Nc4cccc(Cl)c4)CC3)ccc21	none (no result: Rango release inh, Rango-impB inh, Nrf2 block)
O=c1oc(CCO)cc2ccc(C#Cc3ccsc3)cc12	Nrf2 activator 2.5µM
COc1ccc2oc3cc(C)[n+]([O-])c(-c4ccc(C)cc4)c3c2c1	Nrf2 block 25.9µM, A549 viability inconclusive
Cc1cccc(COCC(Cc2ccccc2)N2CCN(C(=O)c3ccc(Cl)c(Cl)c3)CCC2=O)c1 (centres undefined)	Rango-impB inh inconclusive
COc1ccc(C(=O)N2CCN(c3ccccc3Cl)CC2)cc1S(=O)(=O)NC1CC1	none
CCOC(=O)C1(CCOc2ccccc2)CCN(Cc2cccc3nonc23)CC1	Nrf2 block 21µM
C[C@H]1CN([C@@H](C)CO)C(=O)c2cccc(NC(=O)Nc3ccc(C(F)(F)F)cc3)c2O[C@@H]1CN(C)S(=O)(=O)c1ccc(Cl)cc1	Nrf2 block inconclusive, A549 viability inconclusive
O=C(CCl)N(c1ccc(Cl)cc1)c1c[nH]c2ccccc12	Nrf2 block 20.6µM, A549 viability inconclusive
CC(C(=O)c1ccc(-c2ccccc2)cc1)[n+]1ccccc1 (centres undefined)	Nrf2 block 7.3µM, A549 viability inconclusive
CC[n+]1c(/C=C/C=C/N(C(C)=O)c2ccccc2)sc2cc(OC)ccc21	Rango release inh inconclusive, Rango-impB inh inconclusive, A549 viability 15µM
Cc1ccc(NC(=O)c2cc(-c3ccccc3)nn2-c2ccccc2)cc1	none
NC(=O)C(=O)N/N=C/c1c2ccccc2cc2ccccc12	Rango release inh 15µM
CC1(C)CC(=O)C2=C(C1)NC(Nc1nc3ccccc3o1)=NC2c1cccc(F)c1 (centres undefined)	none (no result: Rango release inh, Rango-impB inh, Nrf2 activator)
Cc1ccc(C)c(NC(=O)COc2coc(CN3CCc4ccccc4C3)cc2=O)c1	Nrf2 block 10.3µM
C=CCOC(=O)c1sc(NC(=O)c2ccco2)nc1C	Nrf2 block inconclusive, Nrf2 activator 5.01µM (no result: A549 viability)
O=C(NCc1ccc(F)cc1)C1CCCN(C(=O)NCc2ccccc2)C1 (centres undefined)	none
COc1ccc(N2CCN(C(=S)Nc3ccccc3)CC2)cc1	none
Cc1cc(Cl)ccc1OCC(=O)NCC(c1cccs1)N1CCOCC1 (centres undefined)	Rango-impB inh inconclusive, Nrf2 block 18µM
CC(/C=C/c1ccc(N(C)C)cc1)=N/N=C1/NC(=O)CC(C(=O)Nc2ccc(Cl)cc2)S1 (centres undefined)	Rango release inh inconclusive, Rango-impB inh inconclusive, Nrf2 block inconclusive, A549 viability 18.4µM
CC(=O)N1c2ccc(S(=O)(=O)NCC3CCC(C(=O)N4CC(C)CC(C)C4)CC3)cc2CC1C (centres undefined)	Nrf2 block 16.4µM
Fc1ccc(N2N=C(c3cccs3)CC2c2ccccc2)cc1 (centres undefined)	Rango release inh 9.2µM[inhibitor], Rango-impB inh inconclusive, A549 viability inconclusive
CC(C)CNC(=O)NC(=O)COC(=O)Cn1cnc2ccccc2c1=O	none
Cc1ccc(OCc2ccc(C(=O)Nc3c(C)nn(Cc4c(F)c(F)c(F)c(F)c4F)c3C)o2)c([N+](=O)[O-])c1	Nrf2 block 8.2µM
CC1(C)CC(=O)C=C(NCCN2CCN(C(=S)NC3CCCCC3)CC2)C1	none
